Hsp70 activator = switches on Hsp70 transcription; HeLa Hsp70 promoter luciferase reporter, luminescence; scaled: vehicle 0, proteasome-inhibitor control 100%; activation, % at 10 µM; 0.04% of 200,000 active; AID 1203;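 active = activation above the mean across all tested compounds plus 3 SD, cutoff set per campaign, cut at about 5.5% in these data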;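 note: 100% = MG132 at 30 µM as the positive control and 0% = DMSO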
HSF1 inh = HSF1 inhibition; activity change, negative = inhibition, % at 7.5 µM (by protocol); NIH3T3-HGL HSE-luciferase, MG132-induced, luminescence 8 h; stronger effect = lower value; 0.77% of 300,000 active;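 active = more than half of replicate wells show activity change below -50%, luminescence cut by over half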;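 note: luciferase reports HSF-1 transcriptional activity via heat shock element; 0% = median of DMSO wells and -100% = zero luminescence signal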
S1P4 antagonist = antagonists of human S1P4 receptor; O95977; S1P4-expressing cells, antagonist mode, reporter read-out; inhibition, % at 4.98 µM; 0.26% of 220,000 active; in the data active = inhibition above about 29%;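 note: 0% = wells stimulated with agonist and 100% = vehicle wells without agonist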
Target sequence (O95977 whole entry, looked up): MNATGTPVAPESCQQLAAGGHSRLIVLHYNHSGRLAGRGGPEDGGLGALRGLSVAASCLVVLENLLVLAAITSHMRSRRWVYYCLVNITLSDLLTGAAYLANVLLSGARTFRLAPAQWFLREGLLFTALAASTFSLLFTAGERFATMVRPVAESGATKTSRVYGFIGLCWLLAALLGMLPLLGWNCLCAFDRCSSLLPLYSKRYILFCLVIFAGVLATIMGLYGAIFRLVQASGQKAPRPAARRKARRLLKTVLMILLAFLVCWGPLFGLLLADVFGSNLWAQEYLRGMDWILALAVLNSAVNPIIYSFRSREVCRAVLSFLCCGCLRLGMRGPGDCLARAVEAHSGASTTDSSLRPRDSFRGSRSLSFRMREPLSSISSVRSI
S1P3 antagonist = blocks the human S1P3 receptor | Q99500 | CHO S1P3 NFAT-BLA reporter, FRET fluorescence, antagonist mode | inhibition, % at 4.98 µM | 0.27% of 170,000 active | AID 485;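 active = inhibition above the plate cutoff, the mean inhibition of test wells on that plate plus 3 SD, cut at about 28% in these data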;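 note: cells challenged with S1P at its EC80 of 0.8 µM; blue over green emission ratio from cleaved BLA substrate after 4 h stimulation; 0% = S1P-stimulated wells and 100% = unstimulated DMSO-only wells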
S1P4 ag = activates the human S1P4 receptor; O95977; S1P4-expressing cell line, agonist reporter assay; activation, % at 4.98 µM; 0.35% of 220,000 active; in the data active = activation above about 11%;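 note: 0% = DMSO vehicle and 100% = reference agonist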
HSF1 activator = increases HSF-1 driven luciferase reporter signal | NIH3T3-HGL HSF-1 luciferase reporter, MG132, 8 h; 100% = twice DMSO control signal | activation, % at 9 µM | 1.7% of 300,000 active;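 active = mean replicate activation of at least 50% with a set share of replicates each reaching 50%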;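 note: 0% = median of the neutral control wells and 100% = twice that signal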
* hit, by the source's call. Sampled rows, rich in hits. Any-hit rate of the full collection: about 2.9%.

`CN1CCN(c2ccccc2NC(=O)c2cccc([N+](=O)[O-])c2)CC1` gave Hsp70 activator 0, HSF1 inh -17, S1P4 antagonist 11, S1P3 antagonist -10, S1P4 ag 0 and HSF1 activator 7.
For CCC(C)Sc1nnc(NS(=O)(=O)Cc2ccccc2)s1 (stereo not given) the results were HSF1 inh -2 and HSF1 activator 14.
Cc1ccc(CS(=O)(=O)c2ncc(Cl)c(C(=O)Nc3nnc(C(C)C)s3)n2)cc1 was read as HSF1 inh -71* and HSF1 activator -76.
`CC1CCN(c2ccc(NC(=S)NC(=O)c3ccco3)cc2)CC1` gave Hsp70 activator 0, HSF1 inh 14, S1P4 antagonist -15, S1P4 ag 2 and HSF1 activator 61*.
`Cc1ccc(NC(=O)c2cccc3ccccc23)cc1` gave HSF1 inh 13 and HSF1 activator 31.
For COc1ccc(O)c(/C=N/n2c(-c3ccco3)csc2=Nc2cccnc2)c1 the results were Hsp70 activator 0, HSF1 inh 1, S1P4 antagonist -11, S1P3 antagonist -10, S1P4 ag 1 and HSF1 activator -1.
For Cc1ccc(C(C)(C)NC(=O)C2CCC(=O)N(Cc3ccccc3F)C2)cc1 (stereo not given) the results were HSF1 inh 2 and HSF1 activator 17.
`O=C(OCc1cccc(C(F)(F)F)c1)c1cc(S(=O)(=O)N2CCOCC2)ccc1F` gave HSF1 inh 1 and HSF1 activator -1.
`Nc1cccc2c1C(=O)N(C(=O)/C=C/c1cccc(Br)c1)C2=O` gave HSF1 inh 130, S1P4 antagonist -9, S1P3 antagonist -3, S1P4 ag 1 and HSF1 activator 106*.
COc1ccc(-c2sc(C(=O)c3ccc(Cl)cc3Cl)cc2CC(=O)O)cc1 was read as HSF1 inh -4 and HSF1 activator 10.
`CCCCCCCn1ccc(=N)cc1` gave Hsp70 activator 0, HSF1 inh -8, S1P4 antagonist -16, S1P4 ag -3 and HSF1 activator -15.
For NC(=O)c1ccccc1N/C=C/C(=O)c1ccc(F)cc1 the results were Hsp70 activator 0, HSF1 inh 19, S1P4 antagonist 3, S1P4 ag 0 and HSF1 activator 41.
`COc1ccc(NC(=O)C(Sc2nnc(-c3ccncc3)n2-c2ccccc2C)c2ccccc2)cc1Cl` (stereo not given) gave Hsp70 activator 0, HSF1 inh 17, S1P4 antagonist -8, S1P3 antagonist -16, S1P4 ag -1 and HSF1 activator 53*.
O=C(NC(=S)Nc1ccc(N2CCOCC2)cc1)c1ccc2c(c1)OCCO2 was read as Hsp70 activator 0, HSF1 inh 9, S1P4 antagonist -16, S1P3 antagonist -11, S1P4 ag 0 and HSF1 activator 18.
Screening Nc1nnc(Cc2cccc(Br)c2)s1 returned HSF1 inh -1, S1P4 antagonist -4, S1P3 antagonist -15, S1P4 ag 3 and HSF1 activator 27.
Screening CCNC(=O)c1ccc(CSc2ccc(Cl)cc2)cc1 returned Hsp70 activator 0, HSF1 inh 12, S1P4 antagonist -9, S1P3 antagonist 18, S1P4 ag 3 and HSF1 activator 23.
For Cc1ccc(NS(=O)(=O)c2cc(Br)cnc2N)cc1C the results were HSF1 inh 20 and HSF1 activator 47.
For O=C(/C=N/NC(=O)c1ccc(Cl)cc1Cl)c1ccccc1 the results were HSF1 inh 37, S1P4 antagonist -12, S1P3 antagonist 10, S1P4 ag 1 and HSF1 activator 57*.
`Cc1cc(C)c2nc(NC(=O)c3cccc(S(=O)(=O)N4CCc5ccccc54)c3)sc2c1` gave Hsp70 activator 0, HSF1 inh 6, S1P4 antagonist -33, S1P3 antagonist -2, S1P4 ag 0 and HSF1 activator 11.
`Cc1c(C#N)c(NC(=O)CCl)n(Cc2ccccc2)c1C` gave Hsp70 activator 0, HSF1 inh 21, S1P4 antagonist 3, S1P3 antagonist 1, S1P4 ag -1 and HSF1 activator 57*.
For O=C(Cc1cccs1)Nc1cccc(-c2nc3cc4ccccc4cc3[nH]2)c1 the results were Hsp70 activator 0, HSF1 inh 39, S1P4 antagonist 4, S1P3 antagonist 9, S1P4 ag 1 and HSF1 activator 74*.
For CN1CCSc2ccc(C(=O)Nc3cccc(F)c3)cc21 the results were HSF1 inh 117, S1P4 antagonist 6, S1P3 antagonist 11, S1P4 ag 1 and HSF1 activator 160*.
Screening Cc1sc2ncnc(N3CCC(C(=O)Nc4nc(-c5cccs5)cs4)CC3)c2c1C returned HSF1 inh -54* and HSF1 activator -55.
For Cc1ccc(-n2c(C)cc(C(=O)NS(=O)(=O)c3ccc(C)cc3)c2C)cc1 the results were Hsp70 activator 0, HSF1 inh -3, S1P4 antagonist -23, S1P3 antagonist -22, S1P4 ag -1 and HSF1 activator 2.
For Cc1ccnc(N/C=C/C(=O)c2ccc(Br)cc2)c1 the results were HSF1 inh 26 and HSF1 activator inconclusive.
Screening O=S(=O)(c1ccc(NC(=S)NCc2ccco2)cc1)N1CCCC1 returned Hsp70 activator -1, HSF1 inh 12, S1P4 antagonist -5, S1P3 antagonist -9, S1P4 ag -1 and HSF1 activator 1.
Screening CCOc1cc(Br)c(COc2ccc(C)nc2[N+](=O)[O-])cc1OCC returned HSF1 inh -7 and HSF1 activator 6.
For COc1cccc(N(C(=O)c2cccs2)c2nc3ccccc3s2)c1 the results were Hsp70 activator 0, HSF1 inh -67*, S1P4 antagonist -7, S1P3 antagonist 27, S1P4 ag 0 and HSF1 activator -74.
Screening O=C(O)CSc1nc2ccccc2nc1Cc1ccccc1F returned HSF1 inh 23 and HSF1 activator 54*.
Screening COCc1[nH]nc2c1C1(CCSCC1)C(C#N)=C(N)O2 returned Hsp70 activator 0, HSF1 inh -85*, S1P4 antagonist -2, S1P3 antagonist -27, S1P4 ag 2 and HSF1 activator -88.
Screening COc1cc(/C=C(\C#N)C(=O)NC2CCCCC2C)ccc1OS(=O)(=O)c1ccc(C)cc1 (stereo not given) returned Hsp70 activator 0, HSF1 inh 50, S1P4 antagonist 19, S1P3 antagonist -12, S1P4 ag 2 and HSF1 activator 64*.
`COc1ccc(OC)c(N(CC(=O)Nc2ccccc2)S(C)(=O)=O)c1` gave Hsp70 activator 0, HSF1 inh -65*, S1P4 antagonist -2, S1P3 antagonist 19, S1P4 ag -1 and HSF1 activator -72.
For O=C(CSc1nc2c(c(=O)[nH]1)CCC2)Nc1cccc(F)c1 the results were HSF1 inh 9 and HSF1 activator 32.
For OC1OC[C@@H](O)[C@H](O)[C@H]1O (stereo not given in full) the results were HSF1 inh -72* and HSF1 activator -77.
`Cc1ccc(NC(=O)Cc2c(C(=O)O)n(C)c3ccccc23)cc1F` gave Hsp70 activator 0, HSF1 inh -5, S1P4 antagonist -1, S1P3 antagonist -10, S1P4 ag -1 and HSF1 activator -6.
S=c1[nH]ccn1-c1cccc(Cl)c1Cl was read as HSF1 inh -2, S1P4 antagonist -3, S1P3 antagonist -11, S1P4 ag -2 and HSF1 activator -5.
